From PubChem
RAD54 inh: inhibitors of human RAD54 branch migration; Q92698; RAD54 Holliday junction branch migration, FAM/BHQ fluorescence; inhibition, % at 10.4 µM; 360,000 compounds, 0.14% hits; AID 602329;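 active = mean normalized replicate activity at least 40 and at least half of replicates scoring 40 or more; inconclusive = only one of the two criteria met; inactive = mean below 40 and under half of replicates reaching 40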;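 note: 0% = median of neutral control wells and 100% = median of positive control wells; inhibitors cause a drop in the FAM fluorescence signal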
RAD52 inh: blocks human RAD52 DNA annealing; recombinant RAD52 DNA annealing, FRET fluorescence; P43351; inhibition, % at 18.7 µM; 360,000 compounds, 0.46% hits;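 active = every replicate showing at least 50% inhibition; inconclusive = mean inhibition at least 50% but not in every replicate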
Target sequence (P43351 whole entry, looked up): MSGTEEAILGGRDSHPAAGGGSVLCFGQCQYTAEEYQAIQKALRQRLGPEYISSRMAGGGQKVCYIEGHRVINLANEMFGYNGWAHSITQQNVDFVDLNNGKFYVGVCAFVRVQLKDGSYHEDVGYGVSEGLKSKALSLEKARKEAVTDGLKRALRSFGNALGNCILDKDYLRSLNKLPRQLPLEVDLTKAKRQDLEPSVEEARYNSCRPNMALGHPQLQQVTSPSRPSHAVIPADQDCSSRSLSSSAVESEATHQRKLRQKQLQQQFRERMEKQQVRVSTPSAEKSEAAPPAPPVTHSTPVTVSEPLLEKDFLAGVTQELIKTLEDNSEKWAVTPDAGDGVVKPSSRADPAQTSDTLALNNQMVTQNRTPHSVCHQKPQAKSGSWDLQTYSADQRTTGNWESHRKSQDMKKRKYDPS
CASP6 VEID inh: blocks human caspase-6 cleavage activity; AID 686996; P55212; inhibition, % at 12.5 µM; 350,000 compounds, 0.53% hits; purified caspase-6, Z-VEID-R110 cleavage fluorescence;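 active = mean inhibition across replicates at least about 35%, with every replicate also reaching that limit, limit read from the data; inconclusive = only one of the two criteria met; inactive = neither criterion met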;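 note: 0% = median of neutral control wells and 100% = no fluorescence left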
Target sequence (P55212 24-179 limits assumed): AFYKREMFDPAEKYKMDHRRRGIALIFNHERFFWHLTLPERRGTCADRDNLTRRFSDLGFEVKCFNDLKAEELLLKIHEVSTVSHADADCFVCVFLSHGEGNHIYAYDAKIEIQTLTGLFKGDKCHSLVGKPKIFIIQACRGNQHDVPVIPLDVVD
Target sequence (P55212 194-293 limits assumed): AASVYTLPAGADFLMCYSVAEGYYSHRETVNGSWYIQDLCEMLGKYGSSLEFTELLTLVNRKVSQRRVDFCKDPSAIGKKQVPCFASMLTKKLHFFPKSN
NSD2 inh: inhibitors of human histone methyltransferase NSD2. O96028. NSD2 peptide methylation, AlphaScreen, 120 min. inhibition, % at 12.5 µM. 310,000 compounds, 0.54% hits. AID 743445; in the data active = inhibition above about 50%
Glyco luc inh: blocks N-linked glycosylation in D54 reporter cells. D54 ERlucT glycosylation luciferase reporter, 24 h; percent of 100 nM tunicamycin response. reporter increase, % at 12.5 µM. AID 588692. 360,000 compounds, 0.23% hits;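 active = mean luciferase reporter signal, scaled so untreated is 0 and the glycosylation-blocking control 100, at or above a set limit in every replicate; inconclusive = mean reaches the limit but not every replicate does; inactive = mean below the limit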;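 note: luciferase carries N-glycosylation sites so blocking glycosylation raises the light; 0% = median of neutral control wells and 100% = median of 100 nM tunicamycin wells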
DNA binding: counter-screen for Rad54 inhibitors: DNA binding compounds | AC50, µM (doses to about 35 µM), without a hit: top-dose activity change, negative = DNA binding | AID 651673 | Acridine orange-DNA displacement, fluorescence polarization, 20 min | 460 compounds, 8% hits | shares compounds with RAD54 inh;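 active = signal drop giving an AC50 within twice the top valid tested concentration of each sample, actives reach about 35 µM in these data; inactive = activity opposite to expected, plus the rest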;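 note: polarization loss reports compound binding to salmon sperm DNA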
RAD52 DNA ctr: counter-screen for RAD52 inhibitors: DNA binding compounds | AID 652128 | 1,000 compounds, 8% hits | AC50, µM | shares compounds with RAD52 inh | Salmon sperm DNA/acridine orange FP displacement;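 active = fitted half-maximal concentration for signal loss at or below twice the highest dose tested, in every separate run, actives reach about 64 µM in these data; inconclusive = runs disagree, or flat partial signal loss, or poor fit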
Starred values were filed as active, the others as inactive; i = inactive; ? = inconclusive; . = not tested or not shown. Shown are actives, neighbours in structure and some others; about 1.2% of the full set was active somewhere.

SMILES | RAD54 inh | RAD52 inh | CASP6 VEID inh | NSD2 inh | Glyco luc inh | others
C[C@]1(O)CCC2C3CC[C@@H]4CC(=O)CC[C@]4(C)C3CC[C@@]21C (some centres not stated) | . | -13 | 0 | -1 | 1
COc1ccc(-c2ccc([C@@H]3[C@H]4CN(C(=O)Cc5ccncc5)CCCCN4[C@H]3CO)cc2)cc1 | 1 | 2 | 0 | . | .
O=C(Cc1ccccc1)N1C[C@@H]2[C@H](c3ccccc31)[C@H](CO)N2Cc1ccccc1 | 0 | -8 | 1 | . | .
COc1ccc(-c2ccc3c(c2)CN(c2cccc(Cl)c2)Cc2cnnn2-3)cc1 | -2 | -10 | . | . | 0
COc1cc2c3cc1Oc1cc(ccc1O)C[C@@H]1c4c(cc(OC)c(O)c4Oc4cccc(c4)C[C@@H]3N(C)CC2)CC[N+]1(C)C | 19 | 70* | -6 | . | 2 | RAD52 DNA ctr=i
Cn1ncnc2c(=O)n(C)c(=O)nc1-2 | 72* | . | . | 5 | -23 | DNA binding=7%
Cc1c2ccncc2c(C)c2c1[nH]c1ccccc12 | 51* | . | . | . | 7
CC=Cc1ccc2n(c1=O)C[C@@H]1[C@@H](CO)[C@H](C(=O)OC)[C@H]2N1CC1CCCCC1 (mixture of isomers) | -4 | -4 | 1 | . | .
Cn1c(NN=O)nc2ccccc21 | . | -6 | 36* | -5 | -5
CCCC#Cc1ccc([C@@H]2[C@@H](CO)N3CCCCN(C(=O)Cc4ccccn4)C[C@@H]23)cc1 | 7 | -40 | -6 | . | .
O=c1[nH]c2ccccc2n1C1CCN(Cc2ccc(-c3[nH]c4cc5ncnc5cc4nc3-c3ccccc3)cc2)CC1 | . | 54* | -3 | . | . | RAD52 DNA ctr=i
COc1cc2c3cc1Oc1c(OC)c(OC)cc4c1[C@H](Cc1ccc(cc1)Oc1cc(ccc1O)C[C@H]3N(C)CC2)N(C)CC4 | 16 | 58* | -20 | . | -11 | RAD52 DNA ctr=i
O=c1[nH]c2cc(Cl)ccc2n1C1CCN(Cc2ccc(-c3nc4ccccc4nc3-c3ccccc3)cc2)CC1 | . | -17 | 1 | . | .
COC(=O)[C@H]1[C@H](CO)[C@H]2Cn3c(ccc(-c4cccc(F)c4)c3=O)[C@@H]1N2Cc1cccnc1 | -7 | 6 | -1 | . | .
Cn1cccc1/C=C1/C(=O)NC(=O)N(Cc2ccc(F)cc2)C1=O | . | -54 | 23 | 4 | 11
COC(=O)[C@@H]1[C@@H](CO)[C@@H]2Cn3c(ccc(/C=C/c4ccccc4)c3=O)[C@H]1N2C(=O)C1CCC1 | -2 | 10 | 2 | . | .
COC(=O)[C@H]1[C@H](CO)[C@H]2Cn3c(ccc(-c4cncnc4)c3=O)[C@@H]1N2S(=O)(=O)c1ccccc1C | -3 | 4 | 2 | . | .
Oc1ccc(CCN2CCCCC2)cc1 | -2 | -82 | 1 | -1 | -3
COC(=O)[C@@H]1[C@@H](CO)[C@@H]2Cn3c(ccc(-c4ccccc4F)c3=O)[C@H]1N2C(C)=O | 6 | 0 | 1 | . | .
CCCCCCCCCCCCCCCC[N+](C)(C)C | 44 | 80* | -137 | . | -17 | RAD52 DNA ctr=?
Cc1nccc2c1[nH]c1ccccc12 | ? | 9 | -2 | -2 | 1 | DNA binding=-8%
O=C(C1CC1)N1C[C@@H]2N[C@H](C1)[C@@H]2c1ccc(-c2ccncc2)cc1 | . | 9 | -1 | . | .
CC=Cc1ccc2n(c1=O)C[C@H]1[C@H](CO)[C@@H](C(=O)OC)[C@@H]2N1CC1CCCCC1 (mixture of isomers) | 8 | -5 | -1 | . | .
COC(=O)[C@@H]1[C@@H](CO)[C@@H]2Cn3c(ccc(-c4ccccc4F)c3=O)[C@H]1N2Cc1cccnc1 | 2 | 1 | -2 | . | .
CN1CCN(c2ccc(N)c(N3CCN(C)CC3)c2)CC1 | . | . | . | 15 | -1
SMILES | RAD54 inh | RAD52 inh | CASP6 VEID inh | NSD2 inh | Glyco luc inh | others
COC(=O)[C@@H]1[C@@H](CO)[C@@H]2Cn3c(ccc(-c4ccncc4)c3=O)[C@H]1N2CCc1ccccc1 | -7 | -6 | -1 | . | .
COc1cc2c3cc1Oc1cc(ccc1O)C[C@@H]1c4c(cc(OC)c(O)c4Oc4ccc(cc4)C[C@H]3N(C)CC2)CCN1C | 31 | 52* | -9 | . | -6 | RAD52 DNA ctr=i
CN1CCN(c2ccc(N)cc2)CC1 | 97* | . | . | 12 | 5 | DNA binding=-14%
N/C(=N\N=C/c1ccc(-c2ccc(O)c(C(=O)O)c2)o1)N[N+](=O)[O-] | -3 | . | . | 121* | 1
COc1ccc(/C=N/N=C(/N)N[N+](=O)[O-])c(OC)c1 | -14 | . | . | -5 | 2
C=C1C(=O)OC2CCN3CC=C(COC(=O)C(C)(O)C4(CO4)C1C)C23 (configuration not stated) | -8 | -5 | 36* | . | 3
Cc1cccc(N2C(=O)/C(=C/c3ccc(N4CCN(C)CC4)o3)C(=O)NC2=S)c1C | . | -496 | 17 | 51* | 2
CCN1C[C@]2(COC)CC[C@H](O)[C@@]34C5C[C@H]6[C@H](O)C5[C@](O)(C[C@H]6OC)[C@@H]([C@H](OC)C23)[C@@H]14 (some centres not stated) | 0 | . | . | . | 2
COc1ccc(N2C(=O)/C(=C/c3ccc(C)o3)C(=O)NC2=S)c(OC)c1 | -3 | -129 | 38* | 47 | 0
O=C(Cc1cccs1)N1Cc2ccccc2-n2nncc2C1 | 8 | -24 | 41* | . | -2
Clc1cccc(N2Cc3cc(-c4ccccc4)ccc3-n3nncc3C2)c1 | -2 | -9 | 7 | . | 40*
C[C@]1(O)CCC2C3CC[C@H]4C[C@@H](OC(=O)[C@@H](N)CCCCN)CC[C@]4(C)C3CC[C@@]21C (some centres not stated) | 60* | 88* | -42 | 2 | -3 | RAD52 DNA ctr=i
Cn1cccc1/C=C1/C(=O)NC(=S)N(Cc2ccc(F)cc2)C1=O | 2 | -26 | 35* | 8 | 1
Oc1ccc2c3c1O[C@H]1c4[nH]c5c(c4CC4(O)C(C2)N(CC2CC2)CCC314)CC1(O)[C@H]2Cc3ccc(O)c4c3[C@@]1(CCN2CC1CC1)C5O4 (some centres not stated) | . | 83* | -5 | . | . | RAD52 DNA ctr=i
C=C1[C@@H](OC(C)=O)[C@]23C[C@@H]1[C@@H](OC(C)=O)CC2[C@]12C4C[C@H]3[C@H]1N(CC)C[C@]4(C)CC[C@@H]2O (some centres not stated) | -13 | 78* | 3 | . | -2 | RAD52 DNA ctr=i
COC(=O)[C@@H]1[C@@H](CO)[C@@H]2Cn3c(ccc(-c4cccnc4)c3=O)[C@H]1N2CCc1ccccc1 | -1 | 3 | -5 | . | .
Nc1ccc(CCN2CCCC2)cc1 | ? | 94* | -92 | 14 | 1 | DNA binding=6%
O=C(O)[C@@H]1[C@@H](CO)[C@@H]2Cn3c(ccc(-c4ccc(F)cc4)c3=O)[C@H]1N2CC1CCCCC1 | -3 | -4 | 1 | . | .
